Assay results taken from ChEMBL document CHEMBL4296182, “CO-ADD screening of NIH NCI Diversity Set V”.
Results with a measured potency or affinity are listed apart.

What follows are compounds tested on Klebsiella pneumoniae. Settings: Concentration 20 uM; ASSAY_TEST Inhibition of Bacterial Growth; detection method Absorption (OD600); MEDIA CAMHB; plate type 384well; NBS; CORNING #3640; time 18 hr.
In the case of `COc1ccc(C(=S)N2CCN(c3ccccc3C)CC2)cc1`, the Inhibition is reported as 10.93%. Work on `N#CC1=CC2CN(Cc3ccccc3)C1C1C(=O)N(c3ccccc3)C(=O)C21` (stereo not drawn) yielded an Inhibition of 5.72%. Work on `CC1CC=C(O)C12OCC(C)(C)CO2` (stereo not drawn) yielded an Inhibition of 14.38%. `COc1ccc([N+](=O)[O-])cc1NC(=O)N(C)Cc1ccco1` was tested, and the Inhibition was 14.11%. `CCCN=C(S)Nc1ccccc1` gave an Inhibition of 7.36%. In the case of `OC(COc1ccc(Cl)cc1)CN1CCN(c2cccc(Cl)c2)CC1` (stereo not drawn), the Inhibition is reported as 10.9%. `COc1ccc2c3c([nH]c2c1)[C@H]1C[C@H]2[C@H](C[C@@H](O)[C@H](OC)[C@H]2CO)CN1CC3` showed an Inhibition of 7.11%. `C1COCCN1.O=C(O)C(C=C(Cl)Cl)N1CCOCC1` (stereo not drawn) gave an Inhibition of 22.22%. With `OC1(Cc2ccccc2)CCNCC1` the Inhibition was 12.17%. `C/C(=N\O)C1CC(CC(=O)O)C1(C)C` (stereo not drawn) gave an Inhibition of 2.97%. With `Clc1nc(NCCc2ccccc2)c2c[nH]nc2n1` the Inhibition was 13.65%. `CC(NC(=O)c1ccc(Cl)c(Cl)c1)c1ccc(-c2ccccc2)cc1` (stereo not drawn) showed an Inhibition of 14.03%. In the case of `O=C(Nc1ccc2ccccc2c1)c1cccc(F)c1`, the Inhibition is reported as 2.58%. In the case of `O=C(/C=C/C(=O)N1CCc2ccccc2C1)N1CCc2ccccc2C1`, the Inhibition is reported as 3.56%. Work on `O=C(O)C1OCC2(CO1)COC(C(=O)O)OC2` (stereo not drawn) yielded an Inhibition of 3.27%. `CC1(C)C2CCC(CN=C(N)CSS(=O)(=O)O)C1C2` (stereo not drawn) gave an Inhibition of 19.04%. For `CCCCSc1cc(O)nc(N)n1`, the Inhibition was 10.64%. `CCc1oc2ccccc2c1C(=O)c1cc(Br)c(O)c(Br)c1` [BENZBROMARONE] gave an Inhibition of 12.45%. Compound `COc1ccc(C2OC3=Nc4cc(C)c(C)cc4NC3=C2O)cc1` (stereo not drawn) has an Inhibition of 7.32%. `O=C1COc2cccnc2N1` gave an Inhibition of 27.65%. Work on `Nc1nc(SCc2ccccc2)sc1C(=O)N1CCCCC1` yielded an Inhibition of 21.18%. With `CS(=O)(=O)Oc1ccc(Br)c2cccnc12` the Inhibition was 19.67%. `O=c1[nH]c2c(cnn2-c2ccc(Cl)cc2)c(=O)n1-c1cccc(Cl)c1` showed an Inhibition of 28.41%. With `Cc1ccc(Nc2nnc(S)s2)cc1F` the Inhibition was 11.86%. In the case of `CCSc1nc(C)c(C)c(O)n1`, the Inhibition is reported as 6.61%. Compound `COc1c(O)ccc2c1CN1CCc3cc4c(cc3C1C2)OCO4` (stereo not drawn) has an Inhibition of 10.21%. With `Oc1ccccc1-n1c(-c2ccccc2)ccc1-c1ccccc1` the Inhibition was 19.15%. In the case of `CC1=Nc2ccccc2/C1=C\c1c(C)[nH]c2ccccc12`, the Inhibition is reported as 14.94%. Work on `Oc1ccc2ccccc2c1/N=N/c1ccc(F)cc1` yielded an Inhibition of 13.5%. For `O=P(O)(O)c1cc(-c2ccccc2)oc1-c1ccccc1`, the Inhibition was 15.02%. `Nc1ccn(C2OC(CCl)C(O)C2O)c(=O)n1` (stereo not drawn) was tested, and the Inhibition was 13.7%. `NC(S)=Nc1cccc(Cl)c1` gave an Inhibition of 0.23%. In the case of `Cc1nc2[nH]c(=O)n(O)c(=O)c2s1`, the Inhibition is reported as 12.49%. Work on `N#CC1=C(Nc2ccccc2Cl)SC(c2ccccc2O)NC1=O` (stereo not drawn) yielded an Inhibition of 12.14%. `Cc1nc(Nc2ccc(F)cc2)nc(Nc2ccc(F)cc2)c1[N+](=O)[O-]` showed an Inhibition of 11.05%. `c1ccc(-c2ccc(-c3nccc4ccccc34)[nH]2)cc1` showed an Inhibition of 4.74%. `CC(=O)[C@H]1CC[C@H]2[C@@H]3CCC4=CC(=O)CC[C@]4(C)[C@@]3(F)[C@@H](O)C[C@]12C` was tested, and the Inhibition was 7.06%. `COc1ccc2c(n1)Sc1nc3ccccc3nc1N2` gave an Inhibition of 4.25%. `CCOC(=O)Nc1ccc2[nH]c(-c3cscn3)nc2c1` showed an Inhibition of 4.63%.

These compounds were tested on Candida albicans. Settings: 20 µM.
Work on `COc1ccc(C(=S)N2CCN(c3ccccc3C)CC2)cc1` yielded an Inhibition of 24.1%. In the case of `N#CC1=CC2CN(Cc3ccccc3)C1C1C(=O)N(c3ccccc3)C(=O)C21` (stereo not drawn), the Inhibition is reported as 9.06%. For `CC1CC=C(O)C12OCC(C)(C)CO2` (stereo not drawn), the Inhibition was 0.02%. `COc1ccc([N+](=O)[O-])cc1NC(=O)N(C)Cc1ccco1` gave an Inhibition of -1.23%. `CCCN=C(S)Nc1ccccc1` was tested, and the Inhibition was 4.15%. In the case of `OC(COc1ccc(Cl)cc1)CN1CCN(c2cccc(Cl)c2)CC1` (stereo not drawn), the Inhibition is reported as -0.89%. `COc1ccc2c3c([nH]c2c1)[C@H]1C[C@H]2[C@H](C[C@@H](O)[C@H](OC)[C@H]2CO)CN1CC3` was tested, and the Inhibition was -0.63%. With `C1COCCN1.O=C(O)C(C=C(Cl)Cl)N1CCOCC1` (stereo not drawn) the Inhibition was 3.18%. With `OC1(Cc2ccccc2)CCNCC1` the Inhibition was 7.54%. With `C/C(=N\O)C1CC(CC(=O)O)C1(C)C` (stereo not drawn) the Inhibition was 2.15%. With `Clc1nc(NCCc2ccccc2)c2c[nH]nc2n1` the Inhibition was 5.89%. `CC(NC(=O)c1ccc(Cl)c(Cl)c1)c1ccc(-c2ccccc2)cc1` (stereo not drawn) was tested, and the Inhibition was -5.14%. Work on `O=C(Nc1ccc2ccccc2c1)c1cccc(F)c1` yielded an Inhibition of 9.01%. In the case of `O=C(/C=C/C(=O)N1CCc2ccccc2C1)N1CCc2ccccc2C1`, the Inhibition is reported as 7.97%. `O=C(O)C1OCC2(CO1)COC(C(=O)O)OC2` (stereo not drawn) was tested, and the Inhibition was 1.43%. In the case of `CC1(C)C2CCC(CN=C(N)CSS(=O)(=O)O)C1C2` (stereo not drawn), the Inhibition is reported as -2.77%. Work on `CCCCSc1cc(O)nc(N)n1` yielded an Inhibition of -1.45%. `CCc1oc2ccccc2c1C(=O)c1cc(Br)c(O)c(Br)c1` [BENZBROMARONE] showed an Inhibition of 9.57%. For `COc1ccc(C2OC3=Nc4cc(C)c(C)cc4NC3=C2O)cc1` (stereo not drawn), the Inhibition was 1.04%. `O=C1COc2cccnc2N1` gave an Inhibition of 4.29%. Work on `Nc1nc(SCc2ccccc2)sc1C(=O)N1CCCCC1` yielded an Inhibition of 8.19%. For `CS(=O)(=O)Oc1ccc(Br)c2cccnc12`, the Inhibition was 4.07%. `O=c1[nH]c2c(cnn2-c2ccc(Cl)cc2)c(=O)n1-c1cccc(Cl)c1` gave an Inhibition of 2.46%. `Cc1ccc(Nc2nnc(S)s2)cc1F` was tested, and the Inhibition was 12.1%. With `CCSc1nc(C)c(C)c(O)n1` the Inhibition was 2.45%. Compound `COc1c(O)ccc2c1CN1CCc3cc4c(cc3C1C2)OCO4` (stereo not drawn) has an Inhibition of -2.64%. Compound `Oc1ccccc1-n1c(-c2ccccc2)ccc1-c1ccccc1` has an Inhibition of 11.1%. In the case of `CC1=Nc2ccccc2/C1=C\c1c(C)[nH]c2ccccc12`, the Inhibition is reported as 6.28%. `Oc1ccc2ccccc2c1/N=N/c1ccc(F)cc1` showed an Inhibition of -3.66%. Compound `O=P(O)(O)c1cc(-c2ccccc2)oc1-c1ccccc1` has an Inhibition of 5.26%. `Nc1ccn(C2OC(CCl)C(O)C2O)c(=O)n1` (stereo not drawn) showed an Inhibition of 0.99%. In the case of `NC(S)=Nc1cccc(Cl)c1`, the Inhibition is reported as 2.81%. `Cc1nc2[nH]c(=O)n(O)c(=O)c2s1` gave an Inhibition of 3.41%. `N#CC1=C(Nc2ccccc2Cl)SC(c2ccccc2O)NC1=O` (stereo not drawn) gave an Inhibition of 4.82%. `Cc1nc(Nc2ccc(F)cc2)nc(Nc2ccc(F)cc2)c1[N+](=O)[O-]` gave an Inhibition of -2.79%. Compound `c1ccc(-c2ccc(-c3nccc4ccccc34)[nH]2)cc1` has an Inhibition of 14%. `CC(=O)[C@H]1CC[C@H]2[C@@H]3CCC4=CC(=O)CC[C@]4(C)[C@@]3(F)[C@@H](O)C[C@]12C` was tested, and the Inhibition was 0.8%. In the case of `COc1ccc2c(n1)Sc1nc3ccccc3nc1N2`, the Inhibition is reported as 3.02%. `CCOC(=O)Nc1ccc2[nH]c(-c3cscn3)nc2c1` gave an Inhibition of -2.03%.
